In the library only some 3.6% were active in any assay of this set; here they are far more common.
APOBEC3G inh = blocks human APOBEC3G single-stranded DNA deamination; AID 493012; recombinant A3G, ssDNA deamination FAM/TAMRA fluorescence; inhibition, % at 20 µM; 0.28% of 330,000 active; Q9HC16;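 active means inhibition of at least 40% at 20 µM, with no more than 30% in the related APOBEC3A deaminase screen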;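 further: plate controls were DMSO wells with A3G for no effect and wells lacking A3G enzyme for full effect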
Target sequence (Q9HC16 whole entry, looked up): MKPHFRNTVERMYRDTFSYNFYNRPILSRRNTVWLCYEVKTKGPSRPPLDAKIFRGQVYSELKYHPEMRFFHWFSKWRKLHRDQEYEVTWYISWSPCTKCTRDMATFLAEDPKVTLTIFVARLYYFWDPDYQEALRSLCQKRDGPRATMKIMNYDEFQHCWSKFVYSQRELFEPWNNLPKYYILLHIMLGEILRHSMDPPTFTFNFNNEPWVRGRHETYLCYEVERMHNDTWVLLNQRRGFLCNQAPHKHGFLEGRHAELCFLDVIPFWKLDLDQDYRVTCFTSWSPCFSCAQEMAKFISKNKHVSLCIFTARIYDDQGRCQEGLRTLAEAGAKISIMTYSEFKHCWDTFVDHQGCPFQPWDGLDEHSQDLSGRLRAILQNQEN
APOBEC3A inh = blocks human APOBEC3A ssDNA deamination; P31941; 0.41% of 330,000 active; recombinant A3A, FAM/TAMRA ssDNA deamination fluorescence; inhibition, % at 20 µM; AID 493011;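 active means at least 40% inhibition at 20 µM here, with at most 30% in a related deaminase screen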;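 further: plate controls were A3A with DMSO for no effect and wells lacking A3A enzyme for full effect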
Target sequence (P31941 whole entry, looked up): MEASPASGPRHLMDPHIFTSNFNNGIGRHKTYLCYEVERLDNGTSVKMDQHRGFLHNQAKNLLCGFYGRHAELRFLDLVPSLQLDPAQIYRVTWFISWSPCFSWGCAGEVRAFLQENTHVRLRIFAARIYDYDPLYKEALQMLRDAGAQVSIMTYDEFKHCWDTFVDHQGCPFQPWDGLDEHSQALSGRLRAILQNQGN
Wnt bcat act = activates Wnt/beta-catenin signaling in a reporter cell assay; activator, plate reader; activation, % at 9.35 µM; 1.2% of 300,000 active; AID 743398; in the data active means activation above about 30%, passing the limit was not always enough; inconclusive means no clear call, values can overlap the other calls;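 further: 0% = neutral control wells and 100% = positive control wells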
PHOSPHO1 block = blocks human PHOSPHO1 phosphatase activity. Q8TCT1. recombinant PHOSPHO1, absorbance phosphatase assay. inhibition, % at 13.3 µM. 1.1% of 290,000 active. AID 1565; in the data active means inhibition above about 60%
esBAF inh = inhibitors of esBAF chromatin remodeling in mouse ES cells. Bmi1-luciferase knock-in reporter, 24 h; 100% = twice the neutral-well signal. reporter increase, % at 12.5 µM. 2% of 350,000 active. AID 602393; in the data active means activation above about 40%; inconclusive means no clear call, values can overlap the other calls;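 further: 0% = median of the plate's neutral control wells and 100% = double that signal; a rise in the Bmi1 reporter signal indicates esBAF inhibition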
MITF TRPM1 HTS = activators of MITF-driven TRPM1 promoter activity in SK-MEL-5 cells. SK-MEL-5 TRPM1-promoter luciferase, 24 h; % of positive control, neutral wells = 0. activation, % at 12.5 µM. 0.75% of 300,000 active. AID 588334;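 active means mean activation of at least 80% with every replicate also reaching 80%; inconclusive means mean reaches 80% but some replicate falls short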;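 further: 0% = neutral control wells and 100% = parthenolide positive control wells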
esBAF Ring1 qPCR = confirmation of esBAF inhibitors: Ring1 de-repression in mouse ESCs; fold change at 33 µM; AID 743176; mouse ESC E14, Ring1 mRNA RT-qPCR fold change; 550 tested, under 10 active; shares compounds with esBAF inh;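 active means Ring1 gene expression raised more than 2-fold over untreated cells in both replicates at either tested dose; inconclusive means only one replicate above 2-fold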;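 further: Ring1 transcript normalised to actin housekeeping signal by TaqMan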
esBAF Fgf4 qPCR = confirmation of esBAF inhibitors: Fgf4 repression in mouse ESCs; shares compounds with esBAF inh; mouse ESC E14, Fgf4 mRNA qPCR fold change; stronger effect = lower value; Fgf4 expression fold change at 33 µM; 4% of 550 active; AID 743177;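 active means Fgf4 expression under 0.8 fold of control in both repeat measurements at one or both tested doses; inconclusive means under 0.8 fold in just a single repeat measurement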;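 further: Fgf4 transcript normalised to actin in duplex TaqMan qPCR; cells exposed to compound for 24 h before lysis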
esBAF Bmi1 qPCR = esBAF inhibition confirmed by Bmi1 de-repression; shares compounds with esBAF inh; mouse ESE14 ES cells, Bmi1 mRNA qPCR fold; stronger effect = higher value; fold change at 33 µM; 550 tested, under 10 active; AID 743180;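 active means Bmi1 expression fold change above 6 at either tested concentration, seen in replicate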
A549 cytotox = A549 cell cytotoxicity; shares compounds with esBAF inh; cell viability change % (negative = cytotoxic), % at 25 µM, hits read low; plate reader; 550 tested, under 10 active; call rule not given here
HepG2 cytotox SP = cytotoxicity in HepG2 cells. shares compounds with esBAF inh. plate reader; stronger effect = lower value. activity change, negative = inhibition, % at 25 µM. 4% of 550 active; in the data active means activity change below about -50%
HEK293 tox SP = cytotoxicity in HEK293 cells; 3% of 550 active; AID 743190; activity change, negative = inhibition, % at 25 µM, hits read low; shares compounds with esBAF inh; plate reader; in the data active means activity change below about -38%, passing the limit was not always enough
The depositor's hits bear a star; ? = inconclusive; . = not tested or not shown.

SMILES	APOBEC3G inh	APOBEC3A inh	Wnt bcat act	PHOSPHO1 block	esBAF inh	MITF TRPM1 HTS	esBAF Ring1 qPCR	esBAF Fgf4 qPCR	esBAF Bmi1 qPCR	A549 cytotox	HepG2 cytotox SP	HEK293 tox SP
Cc1ccc(C)c(N2CCN(C(=O)CCc3nc(-c4cccc(Cl)c4)no3)CC2)c1	3	0	0	.	90*	73	1.1	1.2	0.86	2	-37	0
CN(Cc1ccccn1)C(=O)c1cc(COc2ccc(F)c(F)c2)on1	.	.	2	.	73*	.	1.1	0.97	1.1	-13	-13	-16
O=C(CSc1nc2ccccc2n1CCc1ccccc1)NC1CC1	-9	-3	2	-7	.	1	.	.	.	.	.	.
CCC(=O)Nc1sc2c(c1C#N)CCCCC2	-5	4	.	-50	35	49	.	.	.	.	.	.
CCNC(=O)O/N=C(\C)c1sc(-c2ccccc2)nc1C	-3	-3	9	14	63*	.	0.96	0.8	1.7	-7	-17	-18
Cc1ccc(CNC(=O)c2ccc(Cn3cc(-c4ccc(C)cc4)nc3-c3ccncc3)cc2)cc1	-10	-4	47*	20	99*	.	1.4	1	1.9	-9	21	-14
COc1cccc2sc(NC(=O)c3ccc(Br)s3)nc12	-5	-2	.	6	68*	31	1.6	0.88	1.6	8	18	2
Cc1ccc(SCCN2CCC(C)CCC2=O)cc1 (stereo not drawn)	-9	-3	28	-7	83*	?	0.98	?	1.2	-11	-44	-20
O=C(Cc1cccs1)Nc1nc2c(s1)CCCC2	-4	-1	13	19	59*	56	1	0.79*	1.3	-28	9	-55*
C[C@@H]1CN([C@@H](C)CO)C(=O)c2cc(NC(=O)CCC(F)(F)F)ccc2O[C@H]1CN(C)C(=O)Nc1ccc2c(c1)OCO2	.	.	.	.	3	.	.	.	.	.	.	.
COc1ccc(NC(=O)Nc2cc(C)ccc2F)cc1	1	-1	29	8	123*	101*	0.91	0.93	1.6	-19	-34	-25
Cc1ccc(C(=O)Nc2ccc(Br)c(C(F)(F)F)c2)cc1	-2	2	.	18	74*	84*	1.1	0.93	2.8	-5	7	-56*
Cc1ccc(CNC(=O)C2CCC(=O)N(CCc3ccc(Cl)cc3)C2)cc1 (stereo not drawn)	-9	-1	8	43	56*	75	1.2	0.93	1.7	-5	3	2
CN(C)C(=O)[C@H]1[C@H](CO)[C@H]2Cn3c(ccc(-c4ccncc4)c3=O)[C@@H]1N2CC1CCCC1	.	.	.	.	0	.	.	.	.	.	.	.
CC(=O)Nc1ccc(-c2nc3c(C)cccc3[nH]2)cc1	-4	-4	48*	10	60*	.	1.3	0.86	1.8	-6	-1	-2
COc1ccc2c(CN(C)Cc3ccccc3)cc(=O)oc2c1	.	.	16	.	57*	.	1.1	0.88	1.8	-13	-65*	-19
CCOC(=O)C1=C(C)NC(SCC(=O)OC)=C(C#N)C1c1ccc(C(=O)OC)cc1 (stereo not drawn)	-3	-1	-3	55	-6	-13	.	.	.	.	.	.
O=C(NC1CCCCCCC1)c1c(O)c2ccccc2[nH]c1=O	-9	-2	.	7	91*	100*	1.1	0.92	1.3	-6	18	-18
CCc1cc(Cn2nc(-c3ccccc3C)cc2C(=O)O)on1	-8	-2	1	.	1	4	.	.	.	.	.	.
COCC(=O)N1[C@H](C#N)[C@H](c2ccc(C#CCC3CCCC3)cc2)[C@@H]1CO	.	.	.	.	8	.	.	.	.	.	.	.
Cc1ccc(NC(=O)CN2C(=O)N/C(=C/c3ccccc3OCc3cccc(C(=O)O)c3)C2=O)cc1	2	3	11	-48	39	59	1.2	0.84	1.2	-8	0	-7
Cc1ccc2nc(-c3ccc(SCC(=O)Nc4ccc5c(c4)OCCO5)nc3)[nH]c2c1	-8	7	.	3	.	?	.	.	.	.	.	.
CC(C)(O)c1cc2ccc(C#Cc3ccsc3)cc2c(=O)o1	-5	-2	29	.	71*	76	1.3	0.84	2.3	-3	-19	-11
C/C=C/c1ccc2c(c1)O[C@H](CN(C)C(=O)CC1CC1)[C@@H](C)CN([C@@H](C)CO)S2(=O)=O	.	.	.	.	-2	.	.	.	.	.	.	.
O=C(NCCc1ccccc1)c1ccc(S(=O)(=O)N2CCCCC2)cc1	.	.	-4	.	29	.	.	.	.	.	.	.
SMILES	APOBEC3G inh	APOBEC3A inh	Wnt bcat act	PHOSPHO1 block	esBAF inh	MITF TRPM1 HTS	esBAF Ring1 qPCR	esBAF Fgf4 qPCR	esBAF Bmi1 qPCR	A549 cytotox	HepG2 cytotox SP	HEK293 tox SP
C[C@@H]1CN([C@H](C)CO)C(=O)c2cc(/C=C/c3ccccc3)cnc2O[C@@H]1CN(C)C(=O)C1CCC1	.	.	.	.	1	.	.	.	.	.	.	.
Cc1ccc(C(=O)N2CCc3ccccc32)cc1C	.	.	22	.	52*	.	1.3	1	1.5	9	19	-6
COc1ccc(S(=O)(=O)Nc2ccc3c(c2)C(=O)N([C@@H](C)CO)C[C@H](C)[C@@H](CN(C)Cc2ccc4c(c2)OCO4)OCCCC[C@@H](C)O3)cc1	.	.	.	.	0	.	.	.	.	.	.	.
COc1ccccc1-c1ccc2n(c1=O)C[C@H]1[C@H](CO)[C@@H](C(=O)N(C)C)N(C(=O)c3cccnc3)[C@@H]21	.	.	.	.	2	.	.	.	.	.	.	.
Fc1cc(Cl)cc2ccc(-c3ccccc3)nc12	.	.	6	.	56*	.	1.5	0.98	1.8	9	67	-5
Cc1ccc(OCCSCc2nc3ccccc3[nH]2)cc1	-4	0	.	24	-7	16	.	.	.	.	.	.
CC(=O)c1cccc(OCc2cc(C(=O)NCCC3=CCCCC3)no2)c1	-4	-3	?	15	83*	72	1	1.1	0.94	-12	-19	-8
O=C(O)c1cc(-c2ccc(/C=N/N3C(=O)C4C5C=CC(CC5)C4C3=O)o2)ccc1Cl (stereo not drawn)	-8	4	0	36	.	1	.	.	.	.	.	.
COc1ccc(NC(=S)Nc2cc(C)[nH]n2)cc1Cl	4	-2	26	-133	24	59	.	.	.	.	.	.
COc1ccc(CNC(=O)c2ccc(-c3ccccc3)cc2)cc1	-5	-2	.	4	62*	56	1.3	1.1	1.4	1	-46	-4
Cc1noc(C)c1C(=O)Nc1nc2ccccc2s1	-5	-2	8	.	72*	75	1.3	1.1	1.6	-19	8	-28
